PubChem BioAssay (NCATS)
Activity calls are given as the source filed them. Calls follow the shape of the dose curve; as a rule, active = well fitted inhibition curve with a large enough effect; inconclusive = small, poorly fitted or top-dose-only effect; inactive = flat fitted curve, though single readings scatter.

biological target: DNA polymerase III PolC-type (Bacillus subtilis (strain 168)) (UniProt P13267); test: qHTS Validation Assay for the Inhibitors of DNA Replication in Gram-Positive Bacteria (AID 485295); conditions: Gram-positive bacterial DNA replication assay; series mostly up to 57.1 µM; activity change, negative = inhibition: at the top concentration;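 as to activity change, negative = inhibition: reconstituted holoenzyme with PolC plus beta clamp SSB and primase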
Procedure: B Subtilis DNA polymerase III holoenzyme complex was assayed for DNA production by fluorescent detection of the double-stranded DNA product with PicoGreen dye. The holoenzyme complex was reconstituted from the following purified protein components: DNA Polymerase III, beta subunit processivity factor, SSB single-stranded DNA binding protein, and Primase. Single-stranded, circular M13Gori was used as a substrate with dNTPs and NTPs also supplied to the substrate reagent. Compounds from the NCGC collection were incubated with the holoenzyme mixture for […] at room temperature to allow binding to occur, and then the reaction was started by the addition of substrate. After 30 min incubation at room temperature, PicoGreen solution containing EDTA was added to stop the reaction and to visualize the double-stranded DNA produced. Reaction progress was measured in a ViewLux CCD imager in fluorescence intensity mode by using 480 nm excitation and 540 nm emission filter set.
1. Thaw screening compounds.
2. Label assay plates. Prepare pipette tips, reagent reservoirs, buffers and controls.
1. Thaw Enzymes, DNA template, Nucleotides and PicoGreen dye concentrate. Thawed enzymes are stable on ice for ~1
week. Other thawed components are stable indefinitely.
2. Prepare sufficient quantities of Enzyme, Substrate and PicoGreen Quench mixes (according to Table II). For the number of
compound plates being screened.
3. Ensure that the tip wash station reservoirs have clean water and turn on recirculating chiller so that the chilled deck position
1. Load 2 uL of EDTA controls (250 mM, Background, 100 % inhibition) and 2 uL of DMSO controls (Negative control, 0%
inhibition) in the screening plates (flat-bottomed black 384-well polypropylene, Greiner Bio-one).
2. Place Enzyme mix reservoir on the chiller position of the liquid handler deck. Make sure that chiller will maintain
temperature of Enzyme mix at 4degC. Substrate mix and PicoGreen Quench can be stored at room temp.
3. Program liquid handling robotics to dispense 18 uL of Enzyme mix into assay plates. Wash tips.
4. Aspirate and dispense 2 uL of compound from compound plates, mix and Incubate at room temperature for 10 minutes.
5. Aspirate 5 ul of Substrate mix, dispense into assay plates and mix by pipetting. Wash tips.
6. Incubate at room temperature (21 +/- 1 deg C) for 20 minutes.
7. Quench reactions by addition of 25 uL PicoGreen Quench mix and mix by pipetting (using HTS robotics or bulk reagent
dispenser such as a Multidrop or uFill). Keep plates in the dark or stacked until ready to read fluorescence.
8. Read fluorescence intensity of plates on plate reader using "Fluorescein (Ex 485 nm/ Em 535 nm, 0.1s)" setting.
Potency is read from the fitted curve at half-maximal effect.

Chain of DNA polymerase III PolC-type (Bacillus subtilis (strain 168)) (P13267 whole entry, looked up): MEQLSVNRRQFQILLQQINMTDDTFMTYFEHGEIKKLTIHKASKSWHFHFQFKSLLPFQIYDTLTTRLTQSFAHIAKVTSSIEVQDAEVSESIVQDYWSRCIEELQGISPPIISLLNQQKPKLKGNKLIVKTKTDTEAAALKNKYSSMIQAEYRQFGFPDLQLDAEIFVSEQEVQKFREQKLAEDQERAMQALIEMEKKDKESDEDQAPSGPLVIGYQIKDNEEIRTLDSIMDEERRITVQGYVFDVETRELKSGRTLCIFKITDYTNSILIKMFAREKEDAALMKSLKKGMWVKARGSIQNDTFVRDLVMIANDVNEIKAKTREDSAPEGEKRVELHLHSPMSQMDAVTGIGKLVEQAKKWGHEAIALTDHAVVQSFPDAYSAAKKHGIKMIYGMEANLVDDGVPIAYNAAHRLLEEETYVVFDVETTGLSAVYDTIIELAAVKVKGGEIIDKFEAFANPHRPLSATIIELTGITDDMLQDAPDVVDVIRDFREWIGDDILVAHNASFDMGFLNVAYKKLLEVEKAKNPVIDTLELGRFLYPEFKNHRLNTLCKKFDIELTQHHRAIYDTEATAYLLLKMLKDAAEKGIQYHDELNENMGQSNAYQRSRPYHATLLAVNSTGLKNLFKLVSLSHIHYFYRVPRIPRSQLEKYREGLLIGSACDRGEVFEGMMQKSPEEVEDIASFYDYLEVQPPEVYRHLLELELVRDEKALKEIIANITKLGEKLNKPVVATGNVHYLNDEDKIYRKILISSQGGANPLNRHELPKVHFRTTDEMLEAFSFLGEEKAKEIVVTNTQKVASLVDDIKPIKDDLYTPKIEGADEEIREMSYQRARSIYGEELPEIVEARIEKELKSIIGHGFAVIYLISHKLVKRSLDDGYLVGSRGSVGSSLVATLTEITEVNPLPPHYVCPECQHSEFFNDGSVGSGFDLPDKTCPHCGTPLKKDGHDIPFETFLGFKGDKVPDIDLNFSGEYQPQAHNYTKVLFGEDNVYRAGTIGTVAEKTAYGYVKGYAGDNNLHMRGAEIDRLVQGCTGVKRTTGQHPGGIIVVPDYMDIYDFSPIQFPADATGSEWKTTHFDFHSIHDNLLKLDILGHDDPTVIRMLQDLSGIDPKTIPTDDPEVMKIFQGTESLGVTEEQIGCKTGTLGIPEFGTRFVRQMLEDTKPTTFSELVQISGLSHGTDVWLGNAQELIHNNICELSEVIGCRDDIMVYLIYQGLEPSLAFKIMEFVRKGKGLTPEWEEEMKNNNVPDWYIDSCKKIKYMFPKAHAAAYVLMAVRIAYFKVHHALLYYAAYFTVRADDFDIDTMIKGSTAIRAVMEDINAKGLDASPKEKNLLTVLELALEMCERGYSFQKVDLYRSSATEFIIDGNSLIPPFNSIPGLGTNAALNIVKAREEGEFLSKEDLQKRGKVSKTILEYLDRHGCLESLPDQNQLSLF

Compound | activity change, negative = inhibition | Potency
OC(CN1CCC(Cc2ccc(F)cc2)CC1)c1ccc(Cl)cc1 (stereo not given) | 2.49% (inactive) | 
O=c1n(CCCN2CCN(c3cccc(Cl)c3)CC2)nc2ccccn12 | 9.21% (inactive) | 
CC(C)(Sc1ccc(CCN(CCCCC2CCCCC2)C(=O)NC2CCCCC2)cc1)C(=O)O |  | 26.7 µM (active)
O=c1[nH]cnc2[nH]ncc12 | 1.69% (inactive) | 
Cc1[nH]c(=O)c(C#N)cc1-c1ccncc1 | 2.15% (inactive) | 
Nc1ccc(S(=O)(=O)Nc2ccnn2-c2ccccc2)cc1 | 2.18% (inactive) | 
NNCCc1ccccc1 | -5.78% (inactive) | 
C1COC(NC(C2CC2)C2CC2)=N1 | 5.7% (inactive) | 
Nc1ncnc2nc(-c3ccc(N4CCOCC4)nc3)cc(-c3cccc(Br)c3)c12 | -10.3% (inactive) | 
CC(C[N+](C)(C)C)OC(N)=O (stereo not given) | 1.68% (inactive) | 
CCn1cc(C(=O)O)c(=O)c2cc(F)c(N3CCNC(C)C3)c(F)c21 (stereo not given) | 5.82% (inactive) | 
NC(=O)c1cnccn1 | -1.64% (inactive) | 
c1ccc([C@H]2CN3CCSC3=N2)cc1 | 4.99% (inactive) | 
O=C1CCC(N2C(=O)c3ccccc3C2=O)C(=O)N1 (stereo not given) | 2.44% (inactive) | 
CN1CCN(CCCN2c3ccccc3Sc3ccc(C(F)(F)F)cc32)CC1 | 3.24% (inactive) | 
NC[C@H](O)c1ccc(O)c(O)c1 | -2.94% (inactive) | 
N=c1nc(N2CCCCC2)cc(N)n1O | -0.353% (inactive) | 
Cc1ccccc1C(OCCN(C)C)c1ccccc1 (stereo not given) | -0.218% (inactive) | 
O=C(Nc1nc2ccccc2n1CCN1CCOCC1)c1cccc([N+](=O)[O-])c1 | -5.27% (inactive) | 
O=NN(CCCl)C(=O)NCCCl | 3.22% (inactive) | 

Compound | activity change, negative = inhibition | Potency
N[C@@H]1CONC1=O | 3.28% (inactive) | 
Cc1[nH]c(=O)c(C#N)cc1-c1ccc2nccn2c1 | -4.81% (inactive) | 
CC(=O)Oc1ccccc1C(=O)O | 3.13% (inactive) | 
CC(C)NCC(O)COc1ccc(COCCOC(C)C)cc1 (stereo not given) | -6.87% (inactive) | 
CNC[C@H](O)c1cccc(O)c1 | 4.11% (inactive) | 
OC(CCN1CCCCC1)(c1ccccc1)C1CC2C=CC1C2 (stereo not given) | 4.25% (inactive) | 
O=C1CCc2cc(OCCCCc3nnnn3C3CCCCC3)ccc2N1 | 4.26% (inactive) | 
Nc1nc2c(ncn2COCCO)c(=O)[nH]1 | 5.08% (inactive) | 
CCOC(=O)N1CCC(=C2c3ccc(Cl)cc3CCc3cccnc32)CC1 | -7% (inactive) | 
CCCCNc1cc(C(=O)O)cc(S(N)(=O)=O)c1Oc1ccccc1 | -5.68% (inactive) | 
NCCc1ccc(O)c(O)c1 | -13.4% (inactive) | 
CC(C)(C)NCC(O)c1ccc(O)c(CO)c1 (stereo not given) |  | inactive
Cc1cccc(-c2[nH]c(C(C)(C)C)nc2-c2ccc3nccnc3c2)n1 | 0.193% (inactive) | 
Nc1nc2ccc(OC(F)(F)F)cc2s1 | 1.49% (inactive) | 
Clc1cccc(Cl)c1NC1=NCCN1 | -2.71% (inactive) | 
NC(N)=NC(=O)c1nc(Cl)c(N)nc1N | 0.143% (inactive) | 
Cc1cn[nH]c1 | -4.37% (inactive) | 
C[C@]12CCC(=O)C=C1CC[C@@H]1[C@@H]2[C@@H](O)C[C@@]2(C)[C@H]1CC[C@]2(O)C(=O)CO | 6.86% (inactive) | 
Cn1cnc([N+](=O)[O-])c1Sc1ncnc2nc[nH]c12 | 1.74% (inactive) | 
CCOC(=O)C1=C[C@]2(CC)CCCN3CCc4c(n1c1ccccc41)[C@@H]32 | 4.51% (inactive) | 
